Screens: PubChem BioAssay, National Center for Advancing Translational Sciences (NCATS)
Most compounds without a hit are left out; they make up all but 2.4% or so of the library.
Pol iota inh: blocks human DNA polymerase iota activity. 390,000 tested, 1% active. Pol iota fluorescent replication assay, 10 min. AID 588590. Potency, µM (titrated, usually from 115 µM), hits mostly inhibitors. Q9UNA4
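Pol iota at 10 nM preincubated 15 min with compounds at room temperature; reaction started with fluorescent substrate, 50 nM final. Fluorescence read kinetically at 0 and 10 min; buffer-only wells as negative control.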
FEN1 inh: inhibitors of human flap endonuclease 1; P39748; AID 588795; Recombinant FEN1 flap cleavage, fluorescence, 15 min; 390,000 tested, 0.35% active; Potency, µM (doses to about 114 µM), most hits filed as inhibitors; further: nearly all actives have a fitted effect of over 65% in size
Target sequence (P39748 whole entry, looked up): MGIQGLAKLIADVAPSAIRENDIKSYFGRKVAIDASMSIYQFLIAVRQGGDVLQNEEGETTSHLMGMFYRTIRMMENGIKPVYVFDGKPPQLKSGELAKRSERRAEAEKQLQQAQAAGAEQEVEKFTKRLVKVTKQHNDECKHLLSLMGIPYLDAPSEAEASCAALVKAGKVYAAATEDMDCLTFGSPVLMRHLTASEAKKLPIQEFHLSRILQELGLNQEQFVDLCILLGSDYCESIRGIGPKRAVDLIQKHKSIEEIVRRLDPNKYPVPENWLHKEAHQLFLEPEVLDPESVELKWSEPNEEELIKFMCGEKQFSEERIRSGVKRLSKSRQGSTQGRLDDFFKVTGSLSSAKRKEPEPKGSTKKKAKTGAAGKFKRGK
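Quantitative HTS format: each compound was titrated, incubated with 10 nM nuclease for 15 min at room temperature, then challenged with flap substrate at 50 nM final. Signal change over 15 min gave concentration–effect curves.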
TDP1 inh: blocks human tyrosyl-DNA phosphodiesterase 1 | 350,000 tested, 0.28% active | recombinant TDP1, AlphaScreen DNA substrate cleavage | Potency, µM (doses to about 130 µM), most hits filed as inhibitors; further: nearly all actives have a fitted effect of over 40% in size
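Recombinant human Tdp1 (E. coli-expressed, 1 nM final) preincubated with compounds 15 min at room temperature, then 5'-biotin/3'-phosphotyrosine-FITC DNA substrate (15 nM final) added for 5 min. AlphaScreen beads (10 ug/ml final) added 10 min; cleavage lowers signal.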
Pol eta inh-1: inhibitors of human DNA polymerase eta; Q9Y253; recombinant Pol eta, fluorescent DNA replication assay; Potency, µM (doses to about 114 µM), most hits filed as inhibitors; 390,000 tested, 1.2% active; AID 588591
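Pol eta (10 nM) was preincubated with compounds for 15 min at room temperature, after which fluorescent replication substrate (50 nM final) was added to start the reaction. Fluorescence was read kinetically at 0 and 10 min.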
POLK inh: blocks human DNA polymerase kappa activity; Q9UBT6; purified Pol kappa, fluorescent DNA synthesis assay, 10 min; Potency, µM (doses to about 107 µM), hits mostly inhibitors; 400,000 tested, 0.53% active; AID 588579
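Readout: fluorescence, taken kinetically at 0 and 10 min. Conditions: 10 nM Pol kappa, 15 min RT compound preincubation, 50 nM substrate final. Controls: enzyme-free buffer wells.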
Pol beta inh: blocks human DNA polymerase beta activity | Pol beta primer extension/strand displacement, fluorescence kinetic | Potency, µM (top dose mostly 114 µM), usual class: inhibitors | 340,000 tested, 1.3% active
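Kinetic readout of DNA synthesis with strand displacement by Pol beta. Compound and 10 nM enzyme sit 15 min at room temperature; 50 nM substrate starts the reaction, read immediately and at 10 min.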
HEK293 viability: counter-screen for GALK inhibitors: HEK293 cell cytotoxicity. shares compounds with Pol eta inh-1. HEK-293 viability, ATP luminescence (CellTiter-Glo), 24/48 h. Potency, µM (titrated, usually from 46.1 µM), hits mostly inhibitors. 170 tested, 10% active. AID 2547
Pol eta inh-2: Pol eta (human) inhibition, cherry-pick confirmation. shares compounds with Pol eta inh-1. Pol eta primer extension, TAMRA/BHQ fluorescence, 10 min. Potency, µM, usual class: inhibitors. 2,600 tested, 64% active
Hits are given with their value; 0 = inactive; ? = inconclusive; - = no result given; [ ] = another dose, or the depositor's remark. The call rests on the fitted dose curve; in most records, active means well fitted curve in the direction sought with a large enough effect; inconclusive means small, poorly fitted or top-dose-only effect, or another doubt; inactive means no such curve, though single readings can be large; an effect the other way counts as inactive or inconclusive.

SMILES	Pol iota inh	FEN1 inh	TDP1 inh	Pol eta inh-1	POLK inh	Pol beta inh	others
Cc1c(C(=O)N2CCCC2)oc2c1-c1nn(CC(=O)NCc3cccc(Br)c3)cc1CC2	0	0	0	0	0	0
Cc1cccc(C(=O)Oc2ccc3ccc(O)cc3c2)c1	0	0	-	0	0	0
CN(Cc1ccccc1)C(=O)Cn1ncc2c3ccccc3n(Cc3cccc(Cl)c3)c2c1=O	0	0	0	0	0	?
Oc1c(Cl)cc(CN2CCOCC2)c2cccnc12	?	?	0	0	0	-
CCOC(=O)c1ccc(NC2=CC(=O)C(=O)c3ccccc32)cc1	?	0	0	35µM	0	0	Pol eta inh-2=?
Cc1cn(C)c(CC(=O)Nc2cccc(C#N)c2)c1C(=O)O	0	0	0	0	0	0
COc1ccc(CN(Cc2ccccc2)C(=O)c2ccccc2)cc1COc1ccc(NC(C)=O)cc1	-	-	0	-	-	-
C=CCNC1=C(Cl)C(=O)N(c2ccccc2Cl)C1=O	0	0	0	0	0	0
Nc1nc(SCC(=O)Nc2ccc(C(F)(F)F)cc2)[nH]c(=O)c1NC(=O)c1ccc(F)c(F)c1	0	0	0	0	0	0
Cc1cc(C(=O)O)ccc1[C@H](N)C(=O)O	-	-	0	-	0[19.4 µM]	-
Cc1cc(C)c(C(=O)/C=C/c2ccco2)c(=O)[nH]1	?	0	16µM	56µM	?	14µM	Pol eta inh-2=85
Cc1ccc(-n2ncc(C(=O)N3CCN(c4cccc(C)c4)C(C)C3)c2C2CCN(C(=O)OC(C)(C)C)CC2)cc1 (stereo not given)	0	0	0	0	0	0
O=C(NCCc1ccc(F)cc1)c1coc(=O)c(Br)c1	0	0	-	0	0	0
COc1cc(F)c(S(=O)(=O)N2CCCN(S(=O)(=O)c3cccc(N)c3)CC2)c(F)c1	-	-	0	-	-	-
COc1ccc(-c2noc(CC(=O)N(C)c3ccccc3F)n2)cc1	0	0	0	0	0	0
N#Cc1c(N)n(-c2cccc(C(=O)O)c2)c2nc3ccccc3nc12	0	0	0	40µM	0	0	Pol eta inh-2=54
O=C1C=C(c2ccc3c(c2)OCO3)C[C@@H](c2ccc3c(c2)OCO3)C1	0	0	0	0	0	-
COc1ccccc1NC(=O)C1=C(C)Nc2nc(CCCO)nn2C1c1cccc(O)c1 (stereo not given)	0	0	-	0	0	0
C[n+]1ccc(CO)cc1	0	0	-	-	0	-
Cc1cc(C)n(-c2nc3ccccc3s2)n1	0	0	0	0	0	0
O=C(/C=C/c1ccco1)c1cccc([N+](=O)[O-])c1	50µM	0	-	20µM	?	-	Pol eta inh-2=?
CC1(C)C[C@@H]2C(=O)CCC3O[C@@]3(C)CCC21 (stereo not given in full)	-	-	0	-	0	-
O=C1CCC2=C1C1(CCCC1)N=C(Nc1nc3ccccc3o1)N2	-	-	-	-	-	-	HEK293 viability=0
CCOC(=O)c1[nH]c2ccccc2c1NC(C)=O	0	0	-	0	0	0
CC1(C)CC(=O)C2=C(C1)NC(Nc1nc3ccccc3o1)=NC21CCCCC1	0	0	0	0	0	0	HEK293 viability=0
Cn1nc2c(c1C(=O)O)CCCC2	?	0	-	8.91µM	?	?	Pol eta inh-2=26.9
CCN(CC)CCn1c2ccccc2c2n[nH]c(=S)nc21	0	0	0	0	0	0
CCCCC1(C)OC(=O)C(=Cc2ccc(-c3ccc(Cl)c(C(=O)O)c3)o2)C(=O)O1 (stereo not given)	?	0	-	20µM	?	16µM	Pol eta inh-2=27
COc1ccc(Sc2ccc(/C=C3\C(=O)NN(c4ccccc4)C3=O)o2)cc1	18µM	0	0	25µM	?	45µM	Pol eta inh-2=?
